The campaign covered roughly 150,000 compounds. About 540 (0.36%) showed an effect of 50% or more. For the sample, strong results were picked, then their nearest neighbours and some compounds at random.
The compounds below were run on Plasmodium falciparum (assay: Primary screen in NF54 nanoGlo assay, in single point, at 2uM, 72h; a lower Z score goes with more inhibition). Conditions: timepoint 72 hour.
Format: functional, Erythrocyte

SMILES	% Inhibition	Z score
CC=Cc1ccc(OCC(=O)Nc2cccc(NC(=O)Nc3ccccc3)c2)c(OC)c1	-7%	0.59
COc1ccc(N2CCN(C(=O)c3ccn4c(-c5ccccc5)nnc4c3)CC2)cc1	-3%	0.29
Clc1cccc(OC2CN(C[C@@H]3CCCN4CCCC[C@H]34)C2)c1	3%	-0.42
COc1ccc(-c2cn3cc(-c4ccccc4)c4c3n2CCCC4)cc1	-8%	1.46
Cc1cc(=O)c(C(=O)Nc2ccnc(NC(=O)OC(C)(C)C)c2)c[nH]1	-2%	0.38
Cc1cccc(CN2CCN(C(=O)c3cc(C)nc(N)n3)[C@@H](C)C2=O)c1	-2%	0.2
COc1ccc(C(=O)NCCCc2nnc3ccccn23)o1	-9%	1.7
COc1cccc(CNC(=O)c2cnn3c4c(cnc23)C[C@@H](C)CC4)c1	0%	0.03
CCOC(=O)c1nccc(C#N)c1Cl	40%	-5.19
COc1c2c(cc3c1[C@H](C(=O)NC(c1ccccc1)c1ccccc1)[N+](C)(C)CC3)OCO2	2%	-0.21
Cc1n[nH]c(C)c1CCCNC(=O)[C@@H]1Cc2ccccc2CN1C	-7%	1.24
COc1ccnc(CN2CCC[C@H](C(=O)c3cc(C)c(OC)c(C)c3)C2)c1OC	8%	-1.25
CCc1ccc(NC(=O)[C@H](C)N2CCC(NS(=O)(=O)c3cccs3)CC2)cc1	76%	-7.11
CN(C(=O)OC(C)(C)C)[C@H]1CCCN(C(=O)c2ccn(C)c(=O)c2)C1	3%	-0.37
Nc1c2c(-c3ccc(F)cc3)nc(NCCN3CCCCC3)nc2nn1-c1ccc(Cl)cc1	-19%	1.69
Cc1ccc(C(=O)c2nocc2C(=O)c2cccnc2)cc1	1%	-0.19
Cc1ccc(-c2cccc(C(=O)NCC3CCOCC3)c2)c(C)n1	-2%	0.22
FC(F)(F)c1ccc(-c2nc(Cn3ccnn3)co2)cc1	89%	-0.03
CC(C)CCn1nnnc1[C@]1(N(C)C)CCCN(C(=O)c2cccn2C)C1	92%	1.07
O=C(NCCN1CCCCC1)c1n[nH]c2c1CCc1ccccc1-2	52%	-0.47
c1ccc(CC2(c3nc(-c4cnccn4)no3)CCC2)cc1	13%	-2.33
COc1ccc(-c2nn3c(N4CCN(C)CC4)cc(C)nc3c2C)cc1OC	-11%	2.19
Cc1ccnc(N2CCC(O)(Cn3ccnc3)CC2)n1	-12%	1.12
O=C(NCCc1ccc(Cl)cc1)c1ccc(Cn2c(=O)[nH]c3ccccc3c2=O)cc1	-9%	1.68
COc1ccc(CCNC(=O)c2cnn3c4c(cnc23)C[C@@H](C)CC4)cc1OC	61%	-4.54
CN(Cc1cc(-c2ccccc2)n[nH]1)c1cc(C2CC(O)C2)nc(N)n1 (stereo not drawn)	7%	-1.1
CN(C)c1nc2cc(NC(=O)Cc3noc4ccccc34)ccc2o1	-15%	2.38

SMILES	% Inhibition	Z score
CCn1cnnc1NC(=O)c1cc(C)sn1	1%	-0.12
CN(Cc1ccccc1)C(=O)c1nc2ccccc2s1	-10%	1.35
Cc1cccc(OC2CN([C@@H](C)CCN(C)C)C2)c1	-19%	2.04
Cn1cccc1CCC(=O)NCCc1noc(C2CC2)n1	-5%	0.69
Cc1ccc[n+](CC2OCc3ccccc3CO2)c1	5%	-0.68
CC(C)(C)OC(=O)N1CC(CNC2(c3ncon3)CCC2)C1	9%	-1.69
Cc1cc(CNC(=O)N[C@@H]2CCc3cc(F)ccc32)on1	-7%	0.96
CN(C)[C@H]1CCN(CC(=O)NC2(c3cc(F)ccc3F)CC2)C1	8%	-1.27
Cc1cc2nc[nH]c2c(NC(=O)CCc2cc3n(n2)CCNC3)c1C	-7%	1.44
OC(CN1CCOC2CCCCC21)Cn1cccn1 (stereo not drawn)	-5%	0.7
CCCC(CCC)C(=O)Nc1ccc(O)cc1C(=O)O	40%	-0.25
COc1ccc2[nH]c3c(c2c1)CCN(C(=O)c1cc(Cl)cc(Cl)c1)[C@@H]3c1ccccc1OC	-11%	1.21
CC(C)(C)c1cc(CN2CCN(S(N)(=O)=O)CC2)n[nH]1	72%	-0.86
N#Cc1nc(C2CC2)oc1N1CCN(C(=O)CCc2ccco2)CC1	-7%	1.41
CC1=Nc2ccccc2C12CCN(C(=O)Nc1cncc(F)c1)CC2	11%	-1.44
CCN1CCN(c2c(CN(C(=O)Nc3cccc(F)c3)C(C)C)c(C)nn2-c2cccc(F)c2)CC1	3%	-0.41
O=C(CCN1C(=O)CCC1=O)Nc1cccc(S(=O)(=O)N2CCCCC2)c1	-4%	0.89
COc1cccc(Cl)c1CN[C@H]1CCCc2occc21	-24%	2.8
COc1cc2ccc1OCC(=O)N[C@@H](C)C(=O)N(C)CCCCN(C(=O)c1cc(Cl)cn1C)CCCNC2=O	-24%	3.05
COC[C@H]1CCCN1C[C@@H]1OC[C@H](NC(=O)c2ccc(C#N)cc2)[C@H]1O	9%	-1.07
O=S1(=O)NC[C@H](O)CNC[C@@]2(COc3cc(-c4ccccc4)ccc31)C[C@@H](O)[C@@H](O)C2	-14%	1.78
Cc1ncsc1CN(C)[C@@H](C(=O)O)c1ccsc1	3%	-0.57
CC1CCN(c2nccnc2Oc2ccc(C(=O)NCc3ccccc3Cl)cc2)CC1	67%	-10.64
Cc1nnc(-c2ccco2)c2cn(-c3ccc(Cl)cc3)nc12	69%	1
CC[C@H]1CCCCCN1C(=O)c1ccnc(OC2CCC2)c1	-5%	0.5
Cc1ccc(-c2cc(O)cc(CC[C@H]3CCCCN3)c2)c(C)n1	61%	-8.76
O=C(c1ccccc1C(F)(F)F)N1CC2(CCOC2)C1	5%	-0.56

Source: ChEMBL document CHEMBL4888484, “Replenishing the malaria drug discovery pipeline: Screening and hit evaluation of the MMV Hit Generation Library 1 (HGL1) against asexual blood stage Plasmodium falciparum ,using a nano luciferase reporter read-out” (2022)
